Hits are enriched below; roughly 11% of the tested compounds scored in any of these assays.
HSD17B inhib: blocks hydroxysteroid 17-beta dehydrogenase activity; actives 7.6% (n = 75,000); recombinant HSD17B10, NADH fluorescence kinetic; AID 893; Potency, µM (top dose mostly 57.1 µM), for inactives: top-dose activity change, negative = inhibition, most hits filed as inhibitors; Q99714;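 also: the protocol describes HADH2 (HSD17B10) and not the HSD17B4 of the title; nearly all actives have a fitted effect of over 70% in size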
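Activity followed as NADH fluorescence increase (ex 360, em 450 nm) every 30 seconds for 4 min, using final 90 uM beta-hydroxybutyryl CoA and 1 mM NAD+. Recombinant His-tagged enzyme, 20 nM, pH 9.0 Tris buffer, 15 min compound preincubation.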
Luciferase inh: firefly luciferase inhibition; purified firefly luciferase, luminescence, 8 min; actives 2.2% (n = 72,000); AID 411; P08659; Potency, µM (top dose mostly 57.1 µM), for the others: at the highest dose activity change, negative = inhibition, actives largely listed as inhibitors; also: nearly all actives have a fitted effect of over 40% in size
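Compounds were tested as concentration series (qHTS) against purified P. pyralis luciferase with luciferin and 10 uM ATP in 50 mM imidazole pH 7.2, 50 mM KCl, 7 mM MgCl2, 0.01% Tween 20, 0.05% BSA. Luminescence was read after 8 min at ambient temperature.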
HADH2 inh: HADH2 (human) dehydrogenase inhibition; actives 3.4% (n = 73,000); recombinant HADH2, NADH fluorescence, beta-hydroxybutyryl-CoA; Potency, µM (series often up to 57.1 µM), for inactives: at the highest dose activity change, negative = inhibition, usual class: inhibitors; also: nearly all actives have a fitted effect of over 60% in size
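E. coli-expressed His-tagged HADH2 tested at 20 nM in alkaline Tris buffer (pH 9.0); oxidation of 90 uM beta-hydroxybutyryl-CoA with 1 mM NAD+ tracked fluorimetrically for 4 min.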
15-hLO inh: inhibitors of human 15-lipoxygenase (ALOX15). P16050. Potency, µM (titrated, usually from 57.1 µM), for the others: at the top dose activity change, negative = inhibition, most hits filed as inhibitors. purified 15hLO-1, xylenol orange hydroperoxide absorbance. actives 1.4% (n = 74,000); also: nearly all actives have a fitted effect of over 55% in size
Target sequence (P16050 whole entry, looked up): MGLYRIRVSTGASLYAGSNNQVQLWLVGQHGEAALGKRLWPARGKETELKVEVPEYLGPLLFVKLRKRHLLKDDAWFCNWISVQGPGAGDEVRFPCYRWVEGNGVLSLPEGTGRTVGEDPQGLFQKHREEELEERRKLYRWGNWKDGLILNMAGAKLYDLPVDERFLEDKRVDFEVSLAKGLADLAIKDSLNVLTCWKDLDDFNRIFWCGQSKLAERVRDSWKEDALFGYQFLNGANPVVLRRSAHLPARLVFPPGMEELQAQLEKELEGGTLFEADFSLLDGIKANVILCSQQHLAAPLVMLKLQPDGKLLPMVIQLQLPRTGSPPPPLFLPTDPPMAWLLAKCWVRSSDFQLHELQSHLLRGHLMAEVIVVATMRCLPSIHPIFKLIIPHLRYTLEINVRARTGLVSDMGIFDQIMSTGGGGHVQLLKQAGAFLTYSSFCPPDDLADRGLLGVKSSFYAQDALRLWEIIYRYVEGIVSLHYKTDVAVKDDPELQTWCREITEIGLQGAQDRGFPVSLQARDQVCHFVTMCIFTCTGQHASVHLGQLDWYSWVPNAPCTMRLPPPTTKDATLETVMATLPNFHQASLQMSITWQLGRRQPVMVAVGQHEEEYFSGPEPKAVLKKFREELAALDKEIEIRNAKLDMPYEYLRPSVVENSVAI
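Purified human 15hLO-1 (40 nM final) in 25 mM Hepes pH 7.5, 0.01% Triton X-100 was preincubated with compound 15 min at room temperature, then reacted 6 min with 50 uM arachidonic acid; hydroperoxide detected by Fe-XO, 573/405 nm absorbance ratio.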
PK Bst: modulators of Bacillus stearothermophilus pyruvate kinase; purified pyruvate kinase, luminescence ATP production; ribose 5-phosphate activator present at AC10; Potency, µM; actives 1.2% (n = 51,000); AID 361; in the data active = potency below about 11 µM; inconclusive = mostly about 12 µM to 25 µM;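 the screen sought inhibitors and activators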;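 also: scaled between full activation by ribose 5 phosphate and full inhibition by luteolin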
ERK AVP block: blocks ERK signaling stimulated by vasopressin; HEK293-V1b, vasopressin-stimulated pERK AlphaScreen; Potency, µM (series often up to 57.5 µM), without a hit: top-dose activity, negative = inhibition, actives largely listed as inhibitors; actives 0.99% (n = 72,000); also: nearly all actives have a fitted effect of over 55% in size
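qHTS, compounds titrated on V1b-expressing HEK293 cells. Preincubation 30 min at 37C, vasopressin 25 nM for 5 min, lysis 10 min, bead incubation 5 hr at room temperature.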
Starred values were filed as active, the others as inactive; ! = repeats disagree; [ ] = dose if it differs, or a comment. Unless noted, calls follow the shape of the dose curve; as a rule, active = well fitted curve in the direction sought with a large enough effect; inconclusive = small, poorly fitted or top-dose-only effect, or another doubt; inactive = no such curve, though single readings can be large; an effect the other way counts as inactive or inconclusive. Unless noted, % is scaled to controls: 0 for no effect and ±100 for the full control effect; potency is read from the fitted curve at half-maximal effect.

`c1ccc2c(c1)-c1cccc3cccc-2c13` gave HSD17B inhib 39.8µM*, HADH2 inh inconclusive, 15-hLO inh 5.4% and ERK AVP block 43.7%.
For CC(=O)/C=C/c1ccccc1 the results were HSD17B inhib 0.2%, HADH2 inh -1.7%, 15-hLO inh -1.7% and ERK AVP block 13.9%.
Screening C[C@@]12CCC3C(CCC4=CC(=O)CC[C@]43C)C1CCC2O (some centres undefined) returned HSD17B inhib 79.5%, 15-hLO inh -10.4% and ERK AVP block 31.6µM*.
O=C(Cn1ncc2ccsc2c1=O)N1CCC2(CC1)OCCO2 was read as HSD17B inhib 3.8%, Luciferase inh -2.5%, HADH2 inh -1.3%, 15-hLO inh 5.1%, PK Bst >57 and ERK AVP block 5.3%.
Screening Clc1nc(Cl)nc(Nc2ccccc2Cl)n1 returned HSD17B inhib -3.4%, HADH2 inh 1.8%, 15-hLO inh -12.9% and ERK AVP block -17.8%.
Screening O=S(=O)(O)c1cc(O)ccc1O returned HSD17B inhib inconclusive, Luciferase inh 1.9%[25.5 µM], HADH2 inh 0.251µM*, 15-hLO inh -5.0%[25.6 µM] and ERK AVP block -6.6%[25.7 µM].
`c1ccc(N2CCCC3(CCNCC3)C2)nc1` gave HSD17B inhib 31.6µM*, Luciferase inh 2.0%[11.4 µM], HADH2 inh -19.1%, 15-hLO inh 4.4% and ERK AVP block -20.4%.
Screening Oc1ccc2c3c1O[C@@H]1c4[nH]c5c(c4C[C@@]4(O)[C@@H](C2)N(CC2CC2)CC[C@]314)C[C@]1(O)[C@@H]2Cc3ccc(O)c4c3[C@@]1(CCN2CC1CC1)[C@H]5O4 returned HSD17B inhib -8.9%, Luciferase inh -0.5%, HADH2 inh inconclusive, 15-hLO inh -0.7% and ERK AVP block 7.1%.
Cc1cccc(C(=O)O)c1O was read as HSD17B inhib 25.1µM*, 15-hLO inh -0.9% and ERK AVP block 17.3%.
CC1=NN(c2ccc(S(=O)(=O)O)cc2C)C(=[OH+])[C@H]1N=Nc1cc(S(=O)(=O)O)ccc1C(=O)O.O.[Cr] was read as HSD17B inhib 4.1%[11.4 µM], Luciferase inh 2.4%[11.4 µM], HADH2 inh -3.5%[11.4 µM], 15-hLO inh 9.0%[11.4 µM] and ERK AVP block -4.2%[11.5 µM].
Screening C[C@@]12CC(=O)[C@H]3[C@@H](CCC4=CC(=O)CC[C@]43C)[C@H]1CCC2=O returned HSD17B inhib -3.8%[25.6 µM], Luciferase inh 0.4%[25.5 µM], HADH2 inh 7.0%[25.6 µM], 15-hLO inh 8.7%[25.6 µM] and ERK AVP block -9.1%[25.7 µM].
`CSCC[C@@H](N)P(C)(=O)O` gave HSD17B inhib 4.2%[11.4 µM], Luciferase inh 0.8%[11.4 µM], HADH2 inh 10.3%[11.4 µM], 15-hLO inh -1.4%[11.4 µM] and ERK AVP block -9.6%[11.5 µM].
CC(C)=CCCC1(C)C=Cc2c(O)c3c(c(CC=C(C)C)c2O1)OC12C(=CC4CC1C(C)(C)OC2(C/C=C(/C)C(=O)O)C4=O)C3=O (centres undefined) was read as HSD17B inhib 25.1µM*, 15-hLO inh 15.8µM* and ERK AVP block inconclusive.
Screening COc1cc2c(cc1OC)-c1c(O)c(OC)cc3c1[C@@H](C2)N(C)CC3 returned Luciferase inh -1.0%[11.4 µM] and HADH2 inh -108.0%.
`CN1CCC[C@@H]1c1cccnc1.O=C(O)c1ccccc1O.O=C([OH2+])c1ccccc1O.O=C([OH2+])c1ccccc1O.O=C([OH2+])c1ccccc1O.[Mn]` gave HSD17B inhib inconclusive, Luciferase inh 0.3%[11.4 µM], HADH2 inh inconclusive, 15-hLO inh 18.9%[11.4 µM] and ERK AVP block 11.3%[11.5 µM].
For CCN(CC)c1ncnc2c1ncn2[C@@H]1O[C@@H](COP(=O)(O)OP(=O)(O)C(Br)(Br)P(=O)(O)O)[C@H](O)[C@@H]1O the results were HSD17B inhib 4.7%, Luciferase inh 3.1%, HADH2 inh 2.8%, 15-hLO inh -9.2% and ERK AVP block 9.1%.
Screening C[C@]12CCC(=O)C=C1CC[C@@H]1[C@@H]2CC[C@]2(C)C(=O)CC[C@@H]12 returned HSD17B inhib 2.3%, Luciferase inh 0.8%[25.5 µM], HADH2 inh 25.1µM*!, 15-hLO inh -18.4%, PK Bst >25.6 and ERK AVP block inconclusive.
`O=C(O)[C@H]1CCN1` gave HSD17B inhib -2.3%, Luciferase inh 3.7%, HADH2 inh -17.9%, 15-hLO inh 9.4% and ERK AVP block -5.9%.
`O=C(Cn1c(=O)c(C(F)(F)F)nc2ccccc21)N1CCC2(CC1)OCCO2` gave HSD17B inhib 25.1µM*, Luciferase inh 2.6%, HADH2 inh 9.6%, 15-hLO inh 2.7%, PK Bst >57 and ERK AVP block -11.9%.
C[C@]1(C(=O)O)[C@@H]2CC[C@@H](O2)[C@@]1(C)C(=O)O was read as HSD17B inhib -1.7%, Luciferase inh 2.1%, HADH2 inh 12.1%, 15-hLO inh 13.4% and ERK AVP block 7.94µM*.
`CC(C)=CCCC1(C)C=Cc2c(O)c3c(c(CC=C(C)C)c2O1)OC12C(=CC4CC1C(C)(C)OC2(C/C=C(/C)C(=O)O)C4O)C3=O` (centres undefined) gave HSD17B inhib 10µM*, 15-hLO inh 20µM* and ERK AVP block 5.01µM*.
`CC(C)CCCC1(C)C=Cc2c(O)c3c(c(CCC(C)C)c2O1)OC12C(CC4CC1C(C)(C)OC2(CCC(C)C(=O)O)C4O)C3=O` (centres undefined) gave HSD17B inhib inconclusive, 15-hLO inh inconclusive and ERK AVP block 28.3%.
`O=C(O)[C@H]1C2c3ccccc3C(c3ccccc32)[C@@H]1C(=O)NCC1CC1` gave HSD17B inhib 4.5%[11.4 µM], Luciferase inh 4.9%[11.4 µM], HADH2 inh 14.8%[11.4 µM], 15-hLO inh 1.1%[11.4 µM] and ERK AVP block -8.4%[11.5 µM].
`COc1ccc2c(c1)CCC1C2CC[C@]2(C)[C@H](NCCCCCCN3C(=O)C=CC3=O)CC[C@@H]12` (some centres undefined) gave HSD17B inhib 7.3%, Luciferase inh -1.1%, HADH2 inh -21.7%, 15-hLO inh 8.9% and ERK AVP block -2.7%.
Screening C[C@@]12CC[C@H]3[C@@H](CCC4=CC(=O)CC[C@]43C)[C@H]1CC[C@H]2C(=O)CO returned HSD17B inhib 12.6µM*, Luciferase inh 7.2%[25.5 µM], HADH2 inh -0.3%[25.6 µM], 15-hLO inh -6.6%[25.6 µM] and ERK AVP block inconclusive.
For O=c1ccc2cc(OC3OC(CO)C(O)C(O)C3O)c(O)cc2o1 (centres undefined) the results were HSD17B inhib 7.94µM*, 15-hLO inh -5.9%[25.6 µM] and ERK AVP block 26.6%.
Screening C[C@@H](Cc1ccc2c(c1)OC(C(=O)O)(C(=O)O)O2)NC[C@H](O)c1cccc(Cl)c1 returned HSD17B inhib -6.3%, Luciferase inh -0.3%, HADH2 inh 7.8%, 15-hLO inh 4.8% and ERK AVP block 0.0%.

Screening results (PubChem BioAssay)
